Values joined by “and” are separate entries in the source; they are usually repeats but may differ in a detail not shown here. Equal values may be shown once. Active and inactive are the calls of the source. Rule for the calls: active = hit-call score of the fitted dose curve at least 0.9, where 1 is the maximum; inactive = score below 0.9.

Read-out in the experiment: Interferon-inducible T-cell alpha chemoattractant (ITAC), CXCL11 (gene 6373)
Description: BSK_BE3C_ITAC: BioMAP Diversity Plus: BE3C Assay for Interferon-inducible T-cell alpha chemoattractant (ITAC) Biomarker Activity (AID 2284279). The note with it: primary human bronchial epithelial cells. As for the experimental part: BSK_BE3C is a cell-based, multiplexed-readout assay that uses bronchial epithelial cell, a human lung primary cell, with measurements taken at 24 hours after chemical dosing in a 96-well plate.BSK_BE3C_ITAC is an assay component measured in the BSK_BE3C assay. It measures I-TAC antibody related to regulation of gene expression using ELISA technology.Data from the assay component BSK_BE3C_ITAC was analyzed at the endpoint, BSK_BE3C_ITAC, in the positive analysis fitting direction relative to DMSO as the negative control and baseline of activity. Using a type of binding reporter, gain or loss-of-signal activity can be used to understand protein changes. To generalize the intended target to other relatable targets, this assay endpoint is annotated to the 'cytokine' intended target family, where the subfamily is 'chemotactic factor'.
The levels of cell surface (or secreted, indicated by the prefix "s") biomarker endpoints were measured by ELISA. Overt cytotoxicity to cells in confluent adherent cultures (all systems other than the BT system) was assessed by measuring total protein levels using sulforhodamine B (SRB) staining in parallel cultures at the time of biomarker measurements, indicated as SRB endpoints. For proliferation assays for adherent cell types, individual cell types are cultured at sub-confluence and relative cell numbers quantified by SRB staining at time points optimized for each system (48 h: 3C and CASM3C systems; 72 h: BT and HDF3CGF systems; 96 h: SAg system). SRB was performed by staining cells with 0.1% SRB after fixation with 10% TCA and reading wells at 560 nm.Viability and proliferation of PBMC (T cells) was quantified by Alamar Blue reduction for the SAg and BT systems. For PBMC viability (referred to as PBMC Cytotoxicity within the assay endpoint names), cells were plated (75,000/well in a 96-well plate) and then chemical samples added for 1 h before addition of activators, SEB and TSST-1 (20 ng/mL final concentration each). Cells were incubated for 90 h. Then, Alamar Blue (20 uL/well) (Invitrogen, Cat DAL1100) was added for 6 h, and the plates were read with a fluorescence microplate reader at 546/580 nm (excitation/emission). For PBMC proliferation, cells were plated and activated as above but incubated for only 16 h prior to addition of Alamar Blue. Plates were read after 6 h.
Regarding `COc1ccccc1Oc1c(NS(=O)(=O)c2ccc(C(C)(C)C)cc2)nc(-c2ncccn2)nc1OCCO`, the outcome was inactive.

Consider `COc1cc(CNC(=O)CCCC/C=C/C(C)C)ccc1O`, for which the result was inactive.

Consider `CCCCC(CC)COC(=O)C=Cc1ccc(OC)cc1` (configuration not stated), for which the outcome was inactive.

Broadly, the AC50 is the midpoint of the concentration-response curve, whichever way the signal moves. Turning to `Cc1c(C(N)=O)cc([N+](=O)[O-])cc1[N+](=O)[O-]`, the AC50 is 32.7 µM (active) and 30.5 µM (active).

For the compound `CCC[Si](OC(C)=O)(OC(C)=O)OC(C)=O`, the result was inactive.

For `OC(C(F)(F)F)(C(F)(F)F)C(O)(C(F)(F)F)C(F)(F)F`, the AC50 was 47.3 µM (active) and 46.1 µM (active).

In the case of `O=[N+]([O-])c1cc(S(=O)(=O)Nc2ccccc2)ccc1Nc1ccccc1`, the AC50 was 28.7 µM (active) and 29.5 µM (active).

For the compound `CC(C)C1OCCN1CCOC(=O)NCCCCCCNC(=O)OCCN1CCOC1C(C)C` (configuration not stated), the result was inactive.

In the case of `C1CN(CCOCCN2CCOCC2)CCO1`, the result was inactive.

With `CC[N+](CC)(CC(=O)Nc1c(C)cccc1C)Cc1ccccc1` (tested in a mixture with another compound), the result was inactive.

With `CN(C)Cc1cc(C(C)(C)C)c(O)c(C(C)(C)C)c1`, the outcome was inactive.

Regarding `COc1ccc(C(=O)c2ccccc2O)c(O)c1`, the outcome was inactive.

These data come from PubChem BioAssay (EPA / NIEHS).
